The results in this text go back to the supplement of paper PMC8773631.

Where a name gives a salt, the structure may show the parent alone. ± gives the uncertainty stated by the source.

In the test the test system is NCC-MFS5-C1. The experiment in a line: cell viability relative to DMSO control; higher = less growth inhibition. Particulars: 10 µM; treatment time: 3 days. The protocol:
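NCC-MFS5-C1 myxofibrosarcoma cells (1x10^4 per well, 384-well) were treated on day 2 with 10 µM of each drug. On day 5, viability was read by CCK-8 absorbance at 450 nm and normalised to the DMSO control (%), n = 2.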
What is called cell viability is a read-out of living cells in per cent, often relative to untreated cells. Take `CNC(=O)c1cc(Oc2ccc(NC(=O)Nc3ccc(Cl)c(C(F)(F)F)c3)cc2)ccn1` [Sorafenib]: the cell viability was 64.2 ± 1.6%.

As to `CS(=O)(=O)c1ccc(C(=O)Nc2ccc(Cl)c(-c3ccccn3)c2)c(Cl)c1` [Vismodegib (GDC-0449)], the cell viability worked out at 70.2 ± 7.4%.

Consider `O=C1CCC(N2C(=O)c3ccccc3C2=O)C(=O)N1` (stereo not given) [Thalidomide], for which the cell viability turned out to be 84.4 ± 8.3%.

For `O=C(c1ccc(OCCN2CCCCC2)cc1)c1c(-c2ccc(O)cc2)sc2cc(O)ccc12` [Raloxifene HCl], the cell viability turned out to be 85 ± 1%.

`O=C(c1cc(Cc2n[nH]c(=O)c3ccccc23)ccc1F)N1CCN(C(=O)C2CC2)CC1`: the cell viability was found to be 78 ± 9.1%.

Turning to `O=C(CCBr)N1CCN(C(=O)CCBr)CC1` [Pipobroman-D8], the cell viability was determined as 108 ± 6.2%.

Regarding `Nc1ccn([C@@H]2O[C@H](CO)[C@@H](O)C2(F)F)c(=O)n1` [Gemcitabine], the cell viability is 91 ± 2.9%.

In the case of `CNC(=O)c1ccc(N2C(=S)N(c3ccc(C#N)c(C(F)(F)F)c3)C(=O)C2(C)C)cc1F` [Enzalutamide (MDV3100)], the cell viability amounted to 80.3 ± 7.7%.

With `COc1nc(N)nc2c1ncn2[C@@H]1O[C@H](CO)[C@@H](O)[C@@H]1O` [Nelarabine], the cell viability was 102 ± 3.3%.

For `CN1CCN(c2ccc(C(=O)Nc3n[nH]c4ccc(Cc5cc(F)cc(F)c5)cc34)c(NC3CCOCC3)c2)CC1` [Entrectinib (RXDX-101)], the cell viability was 14.7 ± 15%.

As to `CCN1CCN(Cc2ccc(Nc3ncc(F)c(-c4cc(F)c5nc(C)n(C(C)C)c5c4)n3)nc2)CC1` [Abemaciclib], the cell viability is 76.5 ± 6.7%.

On to `COc1cc(Nc2ncc(F)c(Nc3ccc4c(n3)N(COP(=O)(O)O)C(=O)C(C)(C)O4)n2)cc(OC)c1OC` [Fostamatinib (R788)], for which the cell viability stood at 29.5 ± 0.8%.

In the case of `O=NN(CCCl)C(=O)NC1CCCCC1` [Lomustine], the cell viability was found to be 84.1 ± 18%.

In the case of `Nc1nc2[nH]cc(CCc3ccc(C(=O)N[C@@H](CCC(=O)O)C(=O)O)cc3)c2c(=O)[nH]1` [Pemetrexed Disodium Hydrate], the cell viability turned out to be 80.7 ± 2.4%.

For `CS(=O)(=O)CCNCc1ccc(-c2ccc3ncnc(Nc4ccc(OCc5cccc(F)c5)c(Cl)c4)c3c2)o1` [Lapatinib], the cell viability stood at 58.6 ± 2.2%.

`FC(F)(F)c1ccc(CNc2ccc(Cc3c[nH]c4ncc(Cl)cc34)cn2)cn1` [Pexidartinib (PLX3397)]: the cell viability is 72.5 ± 5.8%.

With `O=c1[nH]c(=O)n(C2CCCO2)cc1F` (stereo not given), the cell viability was 88.2 ± 5.4%.

For the compound `Cc1[nH]c(/C=C2\C(=O)Nc3ccccc32)c(C)c1CCC(=O)O` [Orantinib (TSU-68, SU6668)], the cell viability is 80.2 ± 1.5%.

Consider `Cc1ccc(C(=O)Nc2ccc(CN3CCN(C)CC3)c(C(F)(F)F)c2)cc1C#Cc1cnc2cccnn12`, for which the cell viability was -2.74 ± 0.27%.

As to `CN(N=O)C(=O)NC1C(O)OC(CO)C(O)C1O` (stereo not given) [Streptozotocin (STZ)], the cell viability is 113 ± 27%.

As to `CCN(CC)CCNC(=O)c1c(C)[nH]c(/C=C2\C(=O)Nc3ccc(F)cc32)c1C` [Sunitinib Malate], the cell viability was found to be 7.73 ± 5.5%.

In the case of `CC(C)C[C@H](NC(=O)[C@H](Cc1ccccc1)NC(=O)c1cnccn1)B(O)O` [Bortezomib (PS-341)], the cell viability amounted to 4.89 ± 1.4%.

Consider `C/C=C1\NC(=O)[C@H]2CSSCC/C=C/[C@H](CC(=O)N[C@H](C(C)C)C(=O)N2)OC(=O)[C@H](C(C)C)NC1=O` [Romidepsin (FK228, Depsipeptide)], for which the cell viability is -1.35 ± 0.8%.

`Nc1ccn([C@@H]2O[C@H](CO)[C@@H](O)[C@@H]2O)c(=O)n1` [Cytosine β-D-arabinofuranoside hydrochloride]: the cell viability is 118 ± 20%.

`COc1cccc2c1C(=O)c1c(O)c3c(c(O)c1C2=O)C[C@@](O)(C(=O)CO)C[C@@H]3O[C@H]1C[C@H](N)[C@H](O)[C@H](C)O1` [Doxorubicin (Adriamycin)]: the cell viability is 37.47 ± 0.32%.

Turning to `CCOc1cc(C(C)(C)C)ccc1C1=N[C@@](C)(c2ccc(Cl)cc2)[C@@](C)(c2ccc(Cl)cc2)N1C(=O)N1CCN(CCCS(C)(=O)=O)CC1`, the cell viability was 96 ± 5.5%.

Take `Cc1nc(NC(=O)N2CCC[C@H]2C(N)=O)sc1-c1ccnc(C(C)(C)C(F)(F)F)c1` [Alpelisib]: the cell viability was 92.6 ± 1%.

Consider `COC(=O)C[C@](O)(CCCC(C)(C)O)C(=O)O[C@@H]1C(OC)=C[C@]23CCCN2CCc2cc4c(cc2[C@H]13)OCO4` [Homoharringtonine], for which the cell viability came out at 54 ± 5.4%.

For the compound `Nc1nc2[nH]cnc2c(=S)[nH]1` [Thioguanine], the cell viability amounted to 90.3 ± 0.61%.

For the compound `O=C1c2c(O)ccc(O)c2C(=O)c2c(NCCNCCO)ccc(NCCNCCO)c21` [Mitoxantrone 2HCl], the cell viability is -0.766 ± 0.85%.

Take `COc1cc([C@@H]2c3cc4c(cc3[C@@H](O[C@@H]3O[C@@H]5CO[C@@H](C)O[C@H]5[C@H](O)[C@H]3O)[C@H]3COC(=O)[C@H]23)OCO4)cc(OC)c1O` [Etoposide]: the cell viability amounted to 74.3 ± 9%.

Turning to `CC(=O)[C@]1(O)Cc2c(O)c3c(c(O)c2[C@@H](O[C@H]2C[C@H](N)[C@H](O)[C@H](C)O2)C1)C(=O)c1ccccc1C3=O` [Idarubicin HCl], the cell viability worked out at 0.409 ± 0.53%.

As for `CCCCC1C(=O)N(c2ccccc2)N(c2ccccc2)C1=O` [Phenylbutazone], the cell viability worked out at 72.5 ± 5.7%.

In the case of `Nc1nc(F)nc2c1ncn2[C@@H]1O[C@H](COP(=O)(O)O)[C@@H](O)[C@@H]1O` [Fludarabine Phosphate], the cell viability was determined as 104 ± 3.5%.

As for `Nc1nc(CC(=O)Nc2ccc(CCNC[C@H](O)c3ccccc3)cc2)cs1` [Mirabegron], the cell viability turned out to be 82.5 ± 4.6%.

Consider `CCCCNc1ncc(-c2ccc(CN3CCOCC3)cn2)c(NC2CCC(O)CC2)n1` (stereo not given), for which the cell viability amounted to 36.41 ± 0.22%.

For the compound `C=CC(=O)Nc1cc2c(Nc3ccc(F)c(Cl)c3)ncnc2cc1OCCCN1CCOCC1` [Canertinib(CI-1033)], the cell viability was determined as 84.2 ± 5%.

Take `Nc1nc(Cl)nc2c1ncn2[C@@H]1O[C@H](CO)[C@@H](O)[C@@H]1F` [Clofarabine]: the cell viability came out at 98.8 ± 21%.

Take `O=C(O)C1(C(=O)O)CCC1.[NH2-].[NH2-].[Pt+2]` [Carboplatin]: the cell viability was 83.7 ± 2.2%.

On to `COc1ccc(/C=C/C(=O)Nc2ccccc2C(=O)O)cc1OC` [Tranilast], for which the cell viability stood at 80.2 ± 2.5%.
